Source: PubChem BioAssay (NCATS)
Inconclusive results are not listed. Activity calls are given as the source filed them. Calls come from the whole dose curve; as a rule, active = well fitted inhibition curve with a large enough effect; inconclusive = small, poorly fitted or top-dose-only effect; inactive = flat fitted curve, though single readings scatter.

assay: Primary qHTS for inhibitors of nuclear receptor binding SET domain protein 2 (NSD2) in an isogenic RCH-ACV NSD2 p.E1099K mutant (9B) (AID 1645876); conditions: RCH-ACV (leukaemia line) NSD2 E1099K (9B) viability, CellTiter-Glo, 72 h; series mostly up to 44.9 µM; activity change, negative = viability loss: at the top concentration; note: nearly all actives have a fitted effect of over 70% in size
% is set by controls: 0 for no effect and ±100 for the full control effect; potency is the fitted concentration of half-maximal effect.

| Structure (SMILES) | Potency | activity change, negative = viability loss | outcome |
| --- | --- | --- | --- |
| CC(=O)Nc1ccn(C2COC(COC(=O)c3ccccc3)O2)c(=O)n1 (stereo not given) | 10.6 µM (active) | – | – |
| COc1cc(C(=O)OC(COCCC(C)C)CN2CCOCC2)cc(OC)c1OC (stereo not given) | – | -1.68% (inactive) | – |
| C[C@@H]1C[C@H]2[C@@H]3CCC4=CC(=O)C=C[C@]4(C)[C@@]3(F)[C@@H](O)C[C@]2(C)[C@@]1(O)C(=O)COC(=O)c1ccncc1 | – | -35.8% (inactive) | – |
| Cc1c(F)cc2c(=O)c(C(=O)O)cn3c2c1CCC3C (stereo not given) | – | 3.31% (inactive) | – |
| Cc1oc(=O)oc1COC(=O)[C@@H]1N2C(=O)[C@@H](NC(=O)[C@H](N)c3ccccc3)[C@H]2SC1(C)C | – | – | inactive |
| COC(=O)C1=C(C)NC(C)=C(C(=O)OCCc2ccc(N3CCN(C(c4ccccc4)c4ccccc4)CC3)cc2)C1c1cccc([N+](=O)[O-])c1 (stereo not given) | – | 7.57% (inactive) | – |
| CN(C)CCCOC1(Cc2ccccc2)CCCCCC1 | – | -8.74% (inactive) | – |
| CC(=O)Nc1ccc(S(=O)(=O)Nc2cc(C)on2)cc1 | – | – | inactive |
| NC(=O)C1(N2CCCCC2)CCN(CCCN2c3ccccc3CCc3ccc(Cl)cc32)CC1 | 9.44 µM (active) | – | – |
| O=C(CCOCCOCCOCCOCCC(=O)Nc1c(I)cc(I)c(C(=O)O)c1I)Nc1c(I)cc(I)c(C(=O)O)c1I | – | -11.6% (inactive) | – |
| CN1CC(=O)N2[C@H](c3ccc4c(c3)OCO4)c3[nH]c4ccccc4c3C[C@@H]2C1=O | inactive | – | – |
| Cn1cc(S(C)=O)c(=O)c2ccc(F)cc21 (stereo not given) | – | 7.89% (inactive) | – |
| CC(=O)N(c1onc(C)c1C)S(=O)(=O)c1ccc(N)cc1 | – | -2.55% (inactive) | – |
| CCOC(=O)NNc1nncc2ccccc12 | – | 7.91% (inactive) | – |
| Cc1ccccc1C(=O)N1CC/C(=N\OS(=O)(=O)O)c2ccc(Cl)cc21 | – | 8.85% (inactive) | – |
